Measurements: paper PMC4552634, “A New Set of Chemical Starting Points with Plasmodium falciparum Transmission-Blocking Potential for Antimalarial Drug Discovery” (PLoS ONE, 2015)
Read-outs that look alike come from different tables or passages of the source. The whole screen tested about 13,000 compounds, of which about 3,200 (25%) showed an effect of 50% or more. Some of the results follow.

Tested on: P. falciparum stage V gametocytes
Set-up: BacTiter-Glo ATP luminescence viability of purified stage V gametocytes in 384-well plates, per cent inhibition versus DMSO
Settings: 48 h, 5 µM, inhibitor

| Compound | % Inhibition | % Inhibition (% Inhibition) |
| --- | --- | --- |
| Fc1ccc(-c2csc3ncnc(Cl)c23)cc1 [TCMDC-125317] | 5.052% | – |
| CC(C)CNc1nc(N)nc2ccc3c(ccn3CC(C)C)c12 [TCMDC-137731] | 87.39% | – |
| CC(C)(C)c1nn(-c2ccc(Cl)cc2)c2[nH]c(=O)c(CNCc3cccs3)cc12 [TCMDC-123908] | 55.18% | – |
| Cc1cc2nc(-c3ccc(OCC(=O)NCc4cccc(C(F)(F)F)c4)cc3)[nH]c2cc1C [TCMDC-140439] | -1.946% | – |
| O=C(CCc1ccc(Cl)cc1Cl)NC1CCC(CN2CCC(c3c[nH]c4ccccc34)CC2)CC1 (centres unmarked) [TCMDC-140296] | – | -15.31% |
| COc1ccc(CNCc2ccc(-c3ccc(-c4nc5cc(C(F)(F)F)ccc5[nH]4)s3)cc2)cc1.O=C(O)C(F)(F)F [TCMDC-132719] | -32.49% | – |
| COc1ccc2ncc(F)c(CCN3C[C@H](CNCc4cc(C#N)c5c(c4)OCCO5)[C@H](O)C3)c2n1 [TCMDC-136275] | 16.8% | – |
| COc1ccc(-c2cc(C(=O)N3CCc4ccccc43)c3ccccc3n2)cc1OC [TCMDC-123715] | -27.24% | – |
| CCNc1cc(C(=O)N[C@@H](Cc2ccccc2)[C@H](O)CNCCc2ccccc2)cc(N2CCCCS2(=O)=O)c1 [TCMDC-135171] | -2.363% | – |
| O=C(Nc1cccc(-c2ccc(-c3nc4ccccc4[nH]3)cc2)c1)c1cnn2cccnc12 [TCMDC-136866] | -17.05% | – |
| CC1CN(c2ccc3occ(C(=O)Nc4ccc(-c5ccncc5)c(Cl)c4)c3c2)CC(C)N1C (centres unmarked) [TCMDC-141360] | 38.63% | – |
| Cc1ccc(Nc2nccc(NCC(O)c3cccc(C)c3)n2)cc1 (centres unmarked) [TCMDC-136569] | -32.98% | – |
| Cc1ccc(-c2cccc3c(NC(=O)Nc4ccc5nccc(N6CCN(C)CC6)c5c4)cccc23)cn1 [TCMDC-139367] | -6.741% | – |
| O=C(/C=C/c1ccc(Cl)c(Cl)c1)NC1CCC(CN2CCC(c3nc4ncccc4[nH]3)CC2)CC1 (centres unmarked) [TCMDC-140264] | 5.039% | – |
| CCCC[C@@H](C(=O)NCCc1ccc(Cl)cc1)N1C(=O)CCC1C(=O)Nc1ccc(Cl)c(Cl)c1 (some centres unmarked) [TCMDC-141410] | 67.56% | – |
| COc1ccc(-c2ccc(CNC(=O)c3cccc(C#N)c3)c(F)c2)cc1CN1CCCN(C)CC1 [TCMDC-133367] | 3.232% | – |
| O=C(/C=C/c1ccc(Cl)c(Cl)c1)N1CCC(CNCc2cccc3cc[nH]c23)CC1 [TCMDC-134168] | -34.36% | – |
| Cc1cccc(NC(=O)Nc2ccc(I)c(OCCN(C)C)c2)c1C [TCMDC-139124] | -5.088% | – |
| CCCCN1CCN(CCCNc2c3ccccc3nc3ccccc23)CC1 [TCMDC-137572] | 99.41% | – |
| Cc1cccc2nc(-c3ccc(-c4ccc(C(=O)NCCc5cn(C)cn5)cc4)s3)[nH]c12 [TCMDC-132499] | -4.132% | – |
| CCCCNCc1ccc(-c2nc(CN(CCCN3CCN(C)CC3)C(=O)Nc3cccc(Cl)c3)cs2)cc1 [TCMDC-141637] | 88.1% | – |
| CCCNCc1ccc(-c2ccc(CN(Cc3ccc4c(c3)OCO4)C(=O)Cc3cccnc3)cc2)nc1 [TCMDC-141529] | 106.5% | – |
| O=C(Nc1cccc(-c2nc3ccccc3[nH]2)c1)c1cccc(NC(=O)c2ccco2)c1 [TCMDC-125185] | 18.17% | – |

| Compound | % Inhibition | % Inhibition (% Inhibition) |
| --- | --- | --- |
| Cc1nc2ccc(NC(=O)Nc3ccnc4ccc(C(F)(F)F)cc34)cc2o1 [TCMDC-139534] | -18.3% | – |
| Cc1nnsc1C(=O)Nc1cccc(-c2ccc(-c3nc4ccccc4[nH]3)s2)c1 [TCMDC-137079] | 9.217% | – |
| COc1cc2nc(C)nc(Nc3ccc(Oc4ccccc4)cc3)c2cc1OC [TCMDC-131940] | 0.7535% | – |
| Nc1nccc(-c2ccc3c(-c4cccc(F)c4)cnc(N)c3c2)n1 [TCMDC-134545] | -1.877% | – |
| O=C(/C=C/c1ccc(Cl)c(Cl)c1)NCCCCCN1CCC(NC(=O)Nc2ccccc2Cl)CC1 [TCMDC-135710] | -61.78% | – |
| COc1cccc(C=CC(=O)N(CCN)Cc2ccccc2)c1 [TCMDC-137725] | -7.766% | – |
| CCc1sc(CN(CCCNc2cc(=O)c3ccccc3[nH]2)Cc2sc(CC)c(Br)c2-c2ccsc2)c(-c2ccsc2)c1Br [TCMDC-140753] | 49.24% | – |
| Nc1nc(N)c2c(ccc3c2ccn3Cc2cccc3ccccc23)n1 [TCMDC-137996] | 88.02% | – |
| O=c1cc(NCCCNC2CCCc3c2cc(Cl)c(Cl)c3Cl)[nH]c2ccccc12 (centres unmarked) [TCMDC-139478] | 2.268% | – |
| CN1CCN(c2ccc(Nc3ccnc4ccc(-c5ccccc5)cc34)cc2)CC1 [TCMDC-123917] | -37.23% | – |
| CCOC(=O)CN1Cc2cc(NCc3ccc4ccc5nc(C)[nH]c(=O)c5c4c3)ccc2C1=O [TCMDC-137815] | 10.92% | – |
| CC(C)CNCc1cccc(-c2cccc(CN(CCCN3CCN(C)CC3)C(=O)NC3CCCCC3)c2)c1 [TCMDC-140633] | 106.9% | – |
| Cc1cc(-c2ccc(CN3Cc4ccccc4C3)cc2)ccc1S(=O)(=O)NCCN1CCCC1 [TCMDC-132293] | 17.83% | – |
| C[C@@H](NC(=O)NC(CCN1CCC2(CC1)CN(S(C)(=O)=O)c1ccccc12)c1ccc(Cl)c(Cl)c1)c1ccccc1 (some centres unmarked) [TCMDC-141767] | 25.06% | – |
| CC1CN(c2ccc3[nH]cc(Sc4ccc(-c5cccs5)cc4)c3c2)CC(C)N1 (centres unmarked) [TCMDC-136644] | -55.49% | – |
| CC(C)NCc1ccc(-c2ccc(-c3nc4ccc(C(F)(F)F)cc4[nH]3)cc2)cc1 [TCMDC-132741] | -41.38% | – |
| O=C(CCc1ccc(Cl)cc1Cl)NC1CCC(CN2CCC(c3c[nH]c4ccccc34)CC2)CC1 (centres unmarked) [TCMDC-140262] | – | -48.76% |
| CN(C)CCCN1C(=O)c2[nH]nc(-c3ccc(Cl)cc3O)c2C1c1ccc(Cl)cc1 (centres unmarked) [TCMDC-124910] | -62.01% | – |
| Nc1c2c(nc3cc(NC(=O)c4ccc([N+](=O)[O-])cc4)ccc13)CCCC2 [TCMDC-138975] | 103.7% | – |
| CC(C)(CC1CCCCC1)NC(=O)[C@H](CC1CCCCC1)Nc1ccc(C#N)c2ccccc12 [TCMDC-136632] | -68.15% | – |
| CC(C)c1cccc(OCC2CCN(c3ccc(C(=O)Nc4ccccc4)cn3)CC2)c1 [TCMDC-134261] | 7.313% | – |
| CCCCN1CC[C@@H](CCC(O)c2ccnc3ccc(OCCC(C)C)cc23)[C@@H](CC)C1 (some centres unmarked) [TCMDC-131481] | 66.25% | – |
| COc1ccc(C2CC(=O)C3=C(C2)NC(C)=C(C(=O)OC(C)C)C3c2c(F)cccc2Cl)cc1OC (stereo not drawn) [TCMDC-124040] | 34.34% | – |

| Compound | % Inhibition | % Inhibition (% Inhibition) |
| --- | --- | --- |
| CCN(CC)CCN(Cc1ccc(-c2ccc(C(F)(F)F)cc2)cc1)C(=O)c1ccc(-c2ccc(NC(=O)OC)cc2C)cc1 [TCMDC-141558] | 93.92% | – |
| Cc1ccc(NC(=O)c2ccc(CN3CCCN(Cc4cccc(Cl)c4)CC3)cc2)cc1C [TCMDC-136426] | -8.077% | – |
| O=C1c2ccccc2-n2c1nc1ccccc1c2=O [TCMDC-125859] | -11.25% | – |
| c1cc(CN2CCN(CCN3CCOCC3)CC2)cc(-c2csc(-c3nc4ccccc4[nH]3)c2)c1 [TCMDC-133921] | 11.49% | – |
| COc1cccc(-c2ccc3ccnc(N)c3c2)c1 [TCMDC-133361] | 60.33% | – |
| O=C(Nc1cccc(CN2CCCN(Cc3ccc4c(c3)OCO4)CC2)c1)c1cc2ccccc2s1 [TCMDC-141865] | 83.34% | – |
| Cc1cccc2[nH]c(-c3ccc(-c4cccc(NC(=O)c5cnccc5C(F)(F)F)c4)cc3)nc12 [TCMDC-137117] | -14.87% | – |
| Cc1ccc(-c2cc(C(=O)Nc3ccc(S(=O)(=O)N4CCCC(C)C4)cc3)[nH]n2)c(O)c1 (centres unmarked) [TCMDC-125183] | -50.15% | – |
| Cc1ccc2nc(C)n(C3CCN(C(=O)C4(c5ccccc5)CC4)CC3)c2c1 [TCMDC-124796] | 44.07% | – |
| Cc1cc(N2C(N)=NC(N)=NC2(C)C)ccc1Cl [TCMDC-137705] | -13.35% | – |
| O=C(Nc1cccc(C(F)(F)F)c1)c1cccc(S(=O)(=O)NCC2CCCN(CC3CCCCC3)C2)c1 (stereo not drawn) [TCMDC-132770] | 87.2% | – |
| C#CC(C)(CO)N1CCCC1 (stereo not drawn) [TCMDC-131372] | -4.555% | – |
| COc1ccc(C2CC(c3cccs3)=NN2C(=O)c2ccccc2)cc1OC (centres unmarked) [TCMDC-123755] | -49.1% | – |
| CC(C)COc1ccc(Cl)cc1Cc1ccc(-c2nc3ccc(C(F)(F)F)cc3[nH]2)o1 [TCMDC-136563] | 61.92% | – |
| Cc1c(CNCCCNc2nc3ccccc3[nH]2)[nH]c2cc(Cl)cc(Cl)c12 [TCMDC-139964] | 2.559% | – |
| CCn1c(Sc2ccc([N+](=O)[O-])c(C#N)c2)nnc1-c1ccc(Cl)cc1 [TCMDC-135235] | 96.27% | – |
| Nc1nccc2ccc(-c3cccc(OCc4ccccc4)c3)cc12 [TCMDC-133430] | 24.46% | – |
| CCN(CC)CCN(Cc1ccc(-c2ccc(Cl)cc2)cc1)C(=O)Cn1cc(CN(C)C)c(=O)nc1SCc1ccc(F)cc1 [TCMDC-140406] | 107.7% | – |
| O=C(Nc1cccc(-c2cccc(-c3nc4ccc(C(F)(F)F)cc4[nH]3)c2)c1)c1cccnc1Cl [TCMDC-136838] | -52.15% | – |
| O=C(NC1CCC(CN2CCC(c3c[nH]c4ccccc34)CC2)CC1)[C@H]1Cc2ccccc2CN1 (stereo partly drawn) [TCMDC-140311] | 105% | – |
| Cc1cccc2nc(-c3cccc(-c4ccc(CNCCCN5CCCC5=O)cc4)c3)[nH]c12.O=C(O)C(F)(F)F [TCMDC-132753] | 7.956% | – |
| CCOC(=O)c1ccc(COc2ccc(C)nc2)cc1 [TCMDC-131377] | 0.9057% | – |
